# Screening data deposited in PubChem BioAssay by National Center for Advancing Translational Sciences (NCATS).
# RORgamma inh: inhibitors of mouse ROR gamma transcriptional activity. P51450. Drosophila S2 Gal4-RORgamma UAS-luciferase reporter, 20 h. Potency, µM (series often up to 53.6 µM), without a hit: at the top dose activity change, negative = inhibition, most hits filed as inhibitors. 5.4% of 310,000 active. AID 2551; note: nearly all actives have a fitted effect of over 60% in size
#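 Luminescence from a UAS-regulated Photinus luciferase reporter in stably transfected Drosophila Schneider cells is measured; decreased signal marks ROR gamma inhibition. Fusion expression is induced by 700 uM copper sulfate for 20 hr.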
# Gal4-VP16 FLuc: counter-screen for ROR gamma inhibitors: Gal4-VP16 reporter; Drosophila S2 Gal4-VP16 UAS-luciferase, luminescence, 20 h; Potency, µM (doses to about 53.6 µM), for the others: at the top dose activity, negative = inhibition, hits mostly inhibitors; 3.5% of 310,000 active;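 note: Gal4-VP16 expression switched on by copper sulfate through the metallothionein promoter; nearly all actives have a fitted effect of over 50% in size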
# DT40 TDP1 CPT: growth inhibition of DT40 Tdp1-/-;hTDP1 cells with camptothecin (screen for TDP1 inhibitors). chicken DT40 Tdp1-/-;hTDP1 cells + 20 nM CPT, ATP luminescence, 48 h. AID 686979. Potency, µM (top dose mostly 46.2 µM), for the others: at the top dose activity change, negative = growth inhibition, actives largely listed as inhibitors. 12% of 420,000 active; note: nearly all actives have a fitted effect of over 55% in size
#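 Chicken DT40 Tdp1-/- cells stably complemented with human TDP1 were seeded at 400 cells/well in medium containing 20 nM camptothecin, exposed to pin-transferred compounds, and grown at 37 °C for at least 48 hr. Viability was read as ATP luminescence.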
# ELG1 repair inh: ELG1-dependent DNA repair inhibition. HEK293T ELG1-luciferase reporter, luminescence, 16 h; DNA damage induced by 5-fluorouridine. Potency, µM (doses to about 46.1 µM), for the others: at the highest dose activity change, negative = inhibition, usual class: inhibitors. 2.3% of 330,000 active. AID 504467; note: nearly all actives have a fitted effect of over 55% in size
#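 5-Fluorouridine DNA damage + compound/DMSO, 2,000 cells/well, 16 h, 37 °C/5% CO2. ONE-Glo, 30 min RT, luminescence. Readout = decrease in reporter signal.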
# DT40 TDP1 no CPT: qHTS for Inhibitors of human tyrosyl-DNA phosphodiesterase 1 (TDP1): qHTS in cells in absence of CPT | DT40 Tdp1-/- hTDP1 cells, no CPT, ATP luminescence, 48 h | Potency, µM (titrated, usually from 46.2 µM), for inactives: at the highest dose activity change, negative = growth inhibition, actives largely listed as inhibitors | 15% of 420,000 active; note: nearly all actives have a fitted effect of over 55% in size
#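 Chicken DT40 Tdp1-/- cells stably complemented with human TDP1 were seeded at 400 cells/well with DMSO in place of 20 nM camptothecin. After compound pinning, cells grew at least 48 hr at 37 °C; viability read by CellTiter-Glo luminescence.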
# ALOX12 inh: inhibitors of human 12S-lipoxygenase ALOX12. AID 1671190. Potency, µM (top dose mostly 108 µM), without a hit: top-dose activity change, negative = inhibition, hits mostly inhibitors. P18054. 1.1% of 580,000 active. purified 12hLO, xylenol orange hydroperoxide absorbance
# Target sequence (P18054 whole entry, looked up): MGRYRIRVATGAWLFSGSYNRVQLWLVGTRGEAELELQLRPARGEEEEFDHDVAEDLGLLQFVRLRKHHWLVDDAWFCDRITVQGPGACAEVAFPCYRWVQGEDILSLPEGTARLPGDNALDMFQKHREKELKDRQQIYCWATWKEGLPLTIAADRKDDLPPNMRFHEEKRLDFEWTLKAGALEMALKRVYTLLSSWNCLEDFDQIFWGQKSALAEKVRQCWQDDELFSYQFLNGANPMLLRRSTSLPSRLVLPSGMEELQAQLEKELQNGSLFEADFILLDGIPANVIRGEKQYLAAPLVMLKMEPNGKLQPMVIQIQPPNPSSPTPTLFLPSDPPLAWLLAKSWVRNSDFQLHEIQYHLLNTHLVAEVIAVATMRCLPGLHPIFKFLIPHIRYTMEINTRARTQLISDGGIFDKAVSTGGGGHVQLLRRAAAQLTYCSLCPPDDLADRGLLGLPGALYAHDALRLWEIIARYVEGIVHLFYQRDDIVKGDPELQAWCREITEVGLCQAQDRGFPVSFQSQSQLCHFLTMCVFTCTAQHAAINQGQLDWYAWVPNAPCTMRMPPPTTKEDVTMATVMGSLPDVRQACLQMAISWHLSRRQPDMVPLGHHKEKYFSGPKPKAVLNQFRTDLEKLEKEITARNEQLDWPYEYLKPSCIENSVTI
#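 Purified human 12hLO (150 nM final) in 25 mM Hepes, 0.01% Triton X-100, pH 7.0 was preincubated 15 min at room temperature with compound. Then 40 uM arachidonic acid was added, 30 min. Hydroperoxide was read by Fe-XO absorbance ratio 573/405 nm.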
# Starred values were filed as active, the others as inactive; ? = inconclusive; . = no result shown; [ ] = another dose, or the depositor's remark. Shown are actives, neighbours in structure and some others; about 15% of the full set was active somewhere. Calls come from the whole dose curve; as a rule, active = well fitted curve in the direction sought with a large enough effect; inconclusive = small, poorly fitted or top-dose-only effect, or another doubt; inactive = no such curve, though single readings can be large; an effect the other way counts as inactive or inconclusive. % is set by controls: 0 for no effect and ±100 for the full control effect; potency is the fitted concentration of half-maximal effect.
SMILES,RORgamma inh,Gal4-VP16 FLuc,DT40 TDP1 CPT,ELG1 repair inh,DT40 TDP1 no CPT,ALOX12 inh
Clc1ccc(-n2ncc3c(NCc4ccco4)ncnc32)cc1,-13%,?,?,-7%,15µM*,?
C=CCn1c(-c2cc(OC)c(OC)c(OC)c2)n[nH]c1=S,?,?,?,-1%,6%,?
COc1ccccc1N1CCN(C(=O)c2oc3ccccc3c2NC(=O)C(C)Oc2ccccc2)CC1 (configuration not stated),.,.,?,.,16µM*,-9%
CN1CCN(c2cc(C(=O)O)c3cc(NC(=O)c4ccc(Cl)cc4)ccc3n2)CC1,.,.,.,.,.,-82%
Cc1cccc(C)c1-n1nnnc1C1c2ccccc2C(=O)N1CCc1ccccc1F (configuration not stated),.,.,?,.,16µM*,-6%
Cc1ccc(-c2nc3ccccc3[nH]2)cc1NC(=O)COc1ccccc1[N+](=O)[O-],.,.,15µM*,.,?,-27%
CN(CC(=O)Nc1ccc(Cl)cc1)c1ccc(S(=O)(=O)N2CCCCC2)cc1[N+](=O)[O-],?,?,18µM*,18µM*,?,-22%
CSc1ccccc1C(=O)N1CCOC(Cc2cccc(F)c2)C1 (configuration not stated),.,.,.,.,.,34%
Cn1cc(CN2CCC(C(O)c3cccs3)CC2)c(-c2cccc(Cl)c2)n1 (configuration not stated),3%,-16%,5%,-11%,-19%,4%
O=C(CCc1ncc(-c2ccc(F)cc2)o1)Nc1nccs1,.,.,.,.,.,32%
O=C(CSc1ncnc2scc(-c3ccccc3)c12)N1CCN(c2ccccc2F)CC1,?,4%,?,?,18µM*,0%
Cc1ccc(S(=O)(=O)c2nnn3c2nc(N2CCCCC2)c2sccc23)cc1,.,.,-5%,.,-18%,-28%
C[C@H]1CN([C@@H](C)CO)C(=O)CCCn2nncc2CO[C@@H]1CN(C)Cc1cccc(C(F)(F)F)c1,.,.,21µM*,.,23µM*,6%
CCOC(=O)CN(Cc1ccccc1)C(C(=O)NC1CCCCC1)c1ccccc1 (configuration not stated),.,.,21µM*,.,15µM*,-29%
O=C(C1CC1)N1CCc2cc(S(=O)(=O)NCc3ccccc3)ccc21,?,-14%,23µM*,-4%,?,0%
COc1ccc(/C=N/Nc2ccccn2)c(OC)c1OC,?,-6%,4%,0%,1%,0%
O=C(Cn1cnc([N+](=O)[O-])n1)N/N=C/c1ccccc1O,7.1µM*,?,16µM*,-23%,16µM*,-11%
O=C(OCc1nnc(-c2ccccc2)o1)c1ccc(Cl)cc1,3%,4%,-10%,4%,8%,-4%
Cc1ccc2ccc3cc(C(=O)Nc4ccc(C)c(F)c4)nc3c2[nH]1,.,.,?,.,16µM*,4%
Cc1cc(=O)oc2c3c(cc(OCC(=O)NCCCn4ccnc4)c12)OC(C)(C)CC3,-13%,-3%,?,15%,?,15%
CC(=O)C[C@H]1c2cc(F)ccc2S(=O)(=O)N1c1ccc(N(C)C)cc1,.,.,15µM*,.,13µM*,-25%
O=C(Cc1csc(NC(=O)Nc2cccc(Cl)c2)n1)NCc1ccccn1,.,.,2.1µM*,19%,2.6µM*,-10%
Cn1c(=O)c2c3c(sc2n2c(SCC(N)=O)nnc12)CC(C(C)(C)C)CC3 (configuration not stated),-29%,-11%,23µM*,23µM*,?,1%
O=C([C@H]1C[C@H](Oc2ccccc2)CN1C(=O)C1CCC1)N1CCOCC1,.,.,.,.,.,28%
COc1cccc(-c2noc(C3CCCN(C(=O)c4cccc(F)c4)C3)n2)c1 (configuration not stated),?,11%,?,-28%,?,0%
SMILES,RORgamma inh,Gal4-VP16 FLuc,DT40 TDP1 CPT,ELG1 repair inh,DT40 TDP1 no CPT,ALOX12 inh
COC(=O)CCCN(C)C(=O)c1cc(-c2ccncc2)nc2ccccc12,.,.,.,.,.,0%
CCn1nc(C(=O)Nc2nc(-c3ccc(NC(C)=O)cc3)cs2)c2ccccc2c1=O,.,.,.,.,.,28%
CCc1cc(N2CCCC(OCc3ccccn3)C2)n2nc(C)c(C)c2n1 (configuration not stated),.,.,.,.,.,69%
COc1ccc(C(=O)Nc2ccccc2C(=O)NC(Cc2ccc(O)cc2)C(=O)NNC(=O)c2ccc(C)cc2)cc1 (configuration not stated),16%[10 µM],-11%,4%,8.2µM*,4%,-16%
CC(=O)Nc1ccc(OCC(=O)NCc2ccccc2)cc1,20%,-30%,23%,24%,-1%,11%
CCOc1ccc(NC(=O)CC)cc1,-4%,5%,.,-11%,.,-1%
CCCN(CCC)Cc1cc(=O)oc2cc(OC)c(Cl)cc12,.,.,?,.,?,32µM*
COCCn1c(SCC#N)nnc1-c1ccc(Cl)cc1,.,.,.,.,.,-27%
COc1ccc(S(=O)(=O)Nc2cccc(-c3ccc(N4CCCC4)nn3)c2)c(OC)c1,.,.,?,.,-51%,-23%
CC(C)Cn1c(SCC(=O)N2CCCCC2)nc2ccccc2c1=O,-29%,-5%,?,?,26µM*,4%
O=C(NC1CCN(Cc2ccc(Cl)c(Cl)c2)CC1)c1ccccc1,44%,9%,21µM*,-22%,?,-26%
OC(c1ccccc1)(c1ccccc1)C1CCN(C(=S)NCCc2ccccc2)CC1,13µM*,?,?,?,?,40µM*
COc1cc2ncc(C(=O)c3ccccc3)c(N3CCN(Cc4ccccc4)CC3)c2cc1OC,40%,-5%,?,?,18µM*,11%
O=C(C1CCCO1)N1N=C(c2ccc(Br)cc2)CC1c1ccco1 (configuration not stated),?,2%,?,?,15µM*,?
O=C(Nc1cccc(C(F)(F)F)c1)N[C@H]1CO[C@H]2[C@@H]1OC[C@@H]2n1nnnc1-c1ccc2c(c1)OCO2,.,.,.,.,.,17%
O=C(Nc1nc(-c2ccccc2Cl)cs1)c1cccnc1,18%,5%,?,?,?,-20%
CC(=O)Nc1ccc(NC(=S)Nc2ccc(F)cc2)cc1,-26%,-2%,-2%,0%,10%,-24%
Cc1ccc(Cn2cc(CCC(=O)NCC(C)c3ccccc3)c3ccccc32)cc1 (configuration not stated),.,.,?,.,16µM*,?
C=CCNC(=S)NNC(=O)CCc1ccccc1,.,.,.,.,.,11%
CC(NC(=O)c1cc(-c2ccco2)nc2ccccc12)C(=O)NCc1ccccc1 (configuration not stated),.,.,.,.,.,40µM*
